Assay results reported in PubChem BioAssay AID1159580 (chemical genetic matrix, 2015).
Several values for one entry are separate records, joined by “and”; a condition that tells them apart may be missing. Equal entries are not always repeated. Out of some 5,500 compounds screened, about 2,000 (36%) were called active. Roughly 18% stayed inconclusive and do not appear here. Rule as the data show it: active = normalized growth mostly below about 0.91 (no sharp cut-off); inconclusive = no clear call, values can overlap the other calls; inactive = mostly above about 0.92. Some of the results follow. The source holds several records for some structures; these can differ, active in one and inactive in another.

Assay: chemical genetic growth profiling, strain panel (AID 1159580);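 also: tested at 20 µM; growth read once vehicle control cultures reached saturation at 30 °C; 1 = growth at the plate median or of vehicle wells; lower values mean less growth of the strain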
Details: growth OD

Measured: normalized growth

CCCCCCCCCCCCCCCCCC(=O)OC(CC(=O)O)C[N+](C)(C)C (stereo not drawn)
1.03 (inactive) and 0.297 (active): S. cerevisiae deletion strains, locus YMR307W, strain GAS1, stronger effect = lower value
0.892 (inactive) and 0.209 (active): S. cerevisiae deletion strains, locus YPL055C, strain LGE1, stronger effect = lower value
active: S. cerevisiae deletion strains, locus YAL013W, strain DEP1, stronger effect = lower value 0.117 | S. cerevisiae deletion strains, locus YAL040C, strain CLN3, stronger effect = lower value 0.47 | S. cerevisiae deletion strains, locus YBR021W, strain FUR4, stronger effect = lower value 0.0953 | S. cerevisiae deletion strains, locus YCL029C, strain bik1, stronger effect = lower value 0.316 | S. cerevisiae deletion strains, locus YDL035C, strain GPR1, stronger effect = lower value 0.283 | S. cerevisiae deletion strains, locus YDL074C, strain BRE1, stronger effect = lower value 0.238 | S. cerevisiae deletion strains, locus YDL101C, strain DUN1, stronger effect = lower value 0.374 | S. cerevisiae deletion strains, locus YDL134C, strain PPH21, stronger effect = lower value 0.142 | S. cerevisiae deletion strains, locus YDL185W, strain tfp1, stronger effect = lower value 0.0578 | S. cerevisiae deletion strains, locus YDL192W, strain arf1, stronger effect = lower value 0.917 | S. cerevisiae deletion strains, locus YDR101C, strain arx1, stronger effect = lower value 0.679 | S. cerevisiae deletion strains, locus YDR150W, strain NUM1, stronger effect = lower value 0.583 | S. cerevisiae deletion strains, locus YDR162C, strain NBP2, stronger effect = lower value 0.0806 | S. cerevisiae deletion strains, locus YDR318W, strain mcm21, stronger effect = lower value 0.348 | S. cerevisiae deletion strains, locus YDR388W, stronger effect = lower value 0.0585 | S. cerevisiae deletion strains, locus YDR502C, strain sam2, stronger effect = lower value 0.619 | S. cerevisiae deletion strains, locus YEL061C, strain CIN8, stronger effect = lower value 0.44 | S. cerevisiae deletion strains, locus YER110C, stronger effect = lower value 0.156 | S. cerevisiae deletion strains, locus YER155C, strain BEM2, stronger effect = lower value 0.274 | S. cerevisiae deletion strains, locus YER167W, strain BCK2, stronger effect = lower value 0.214 | S. cerevisiae deletion strains, locus YGL078C, strain dbp3, stronger effect = lower value 0.62 | S. cerevisiae deletion strains, locus YGL086W, strain mad1, stronger effect = lower value 0.23 | S. cerevisiae deletion strains, locus YGL248W, strain PDE1, stronger effect = lower value 0.153 | S. cerevisiae deletion strains, locus YGR135W, strain pre9, stronger effect = lower value 0.185 | S. cerevisiae deletion strains, locus YGR229C, strain SMI1, stronger effect = lower value 0.797 and 0.0756 | S. cerevisiae deletion strains, locus YGR252W, strain gcn5, stronger effect = lower value 0.155 | S. cerevisiae deletion strains, locus YHR030C, strain SLT2, stronger effect = lower value 0.109 | S. cerevisiae deletion strains, locus YHR079C, strain IRE1 (second series), stronger effect = lower value 0.585 | S. cerevisiae deletion strains, locus YHR094C, strain hxt1, stronger effect = lower value 0.608 | S. cerevisiae deletion strains, locus YHR129C, strain ARP1, stronger effect = lower value 0.637 | S. cerevisiae deletion strains, locus YHR200W, strain rpn10, stronger effect = lower value 0.871 | S. cerevisiae deletion strains, locus YIL066C, strain RNR3, stronger effect = lower value 0.0537 | S. cerevisiae deletion strains, locus YIL073C, strain SPO22, stronger effect = lower value 0.108 | S. cerevisiae deletion strains, locus YIL125W, strain kgd1, stronger effect = lower value 0.59 | S. cerevisiae deletion strains, locus YIR030C, strain dcg1, stronger effect = lower value 0.587 | S. cerevisiae deletion strains, locus YJL095W, strain BCK1, stronger effect = lower value 0.0851 | S. cerevisiae deletion strains, locus YJL187C, strain SWE1 (second series), stronger effect = lower value 0.571 | S. cerevisiae deletion strains, locus YJR043C, strain POL32, stronger effect = lower value 0.567 | S. cerevisiae deletion strains, locus YJR075W, strain HOC1, stronger effect = lower value 0.146 | S. cerevisiae deletion strains, locus YKL009W, strain mrt4, stronger effect = lower value 0.504 | S. cerevisiae deletion strains, locus YKL085W, strain MDH1 (second series), stronger effect = lower value 0.56 | S. cerevisiae deletion strains, locus YKL085W, strain MDH1, stronger effect = lower value 0.56 | S. cerevisiae deletion strains, locus YKL190W, strain CNB1, stronger effect = lower value 0.0864 | S. cerevisiae deletion strains, locus YKR001C, strain vps1, stronger effect = lower value 0.89 | S. cerevisiae deletion strains, locus YLR058C, strain SHM2, stronger effect = lower value 0.598 | S. cerevisiae deletion strains, locus YLR102C, strain apc9, stronger effect = lower value 0.848 | S. cerevisiae deletion strains, locus YLR268W, strain sec22, stronger effect = lower value 0.168 | S. cerevisiae deletion strains, locus YLR330W, strain CHS5, stronger effect = lower value 0.0585 | S. cerevisiae deletion strains, locus YLR342W, strain FKS1 (second series), stronger effect = lower value 0.102 | S. cerevisiae deletion strains, locus YLR371W, strain rom2, stronger effect = lower value 0.9 | S. cerevisiae deletion strains, locus YLR418C, strain cdc73, stronger effect = lower value 0.101 | S. cerevisiae deletion strains, locus YML016C, strain PPZ1, stronger effect = lower value 0.229 | S. cerevisiae deletion strains, locus YML032C, strain rad52, stronger effect = lower value 0.499 | S. cerevisiae deletion strains, locus YML124C, strain tub3, stronger effect = lower value 0.88 | S. cerevisiae deletion strains, locus YMR078C, strain ctf18, stronger effect = lower value 0.392 | S. cerevisiae deletion strains, locus YMR223W, strain ubp8, stronger effect = lower value 0.406 | S. cerevisiae deletion strains, locus YNL067W, strain RPL9B, stronger effect = lower value 0.698 | S. cerevisiae deletion strains, locus YNL128W, strain TEP1, stronger effect = lower value 0.752 | S. cerevisiae deletion strains, locus YNL153C, strain GIM3, stronger effect = lower value 0.281 | S. cerevisiae deletion strains, locus YNL175C, strain NOP13, stronger effect = lower value 0.249 | S. cerevisiae deletion strains, locus YNL197C, strain WHI3, stronger effect = lower value 0.736 | S. cerevisiae deletion strains, locus YNL224C, strain SQS1, stronger effect = lower value 0.391 | S. cerevisiae deletion strains, locus YNL233W, strain BNI4, stronger effect = lower value 0.136 | S. cerevisiae deletion strains, locus YNL250W, strain rad50, stronger effect = lower value 0.69 | S. cerevisiae deletion strains, locus YNL271C, strain bni1, stronger effect = lower value 0.736 | S. cerevisiae deletion strains, locus YNL298W, strain CLA4, stronger effect = lower value 0.192 | S. cerevisiae deletion strains, locus YNL307C, strain MCK1, stronger effect = lower value 0.0704 | S. cerevisiae deletion strains, locus YOL006C, strain TOP1, stronger effect = lower value 0.101 | S. cerevisiae deletion strains, locus YOL147C, strain pex11, stronger effect = lower value 0.118 | S. cerevisiae deletion strains, locus YOR083W, strain WHI5 (second series), stronger effect = lower value 0.102 | S. cerevisiae deletion strains, locus YOR136W, strain idh2, stronger effect = lower value 0.773 | S. cerevisiae deletion strains, locus YOR144C, strain elg1, stronger effect = lower value 0.569 | S. cerevisiae deletion strains, locus YOR184W, strain ser1, stronger effect = lower value 0.0857 | S. cerevisiae deletion strains, locus YOR316C, strain cot1, stronger effect = lower value 0.582 | S. cerevisiae deletion strains, locus YPR119W, strain clb2, stronger effect = lower value 0.796 | S. cerevisiae deletion strains, locus YPR163C, strain tif3, stronger effect = lower value 0.0804 | S. cerevisiae deletion strains, locus YPR167C, strain met16, stronger effect = lower value 0.587 | S. cerevisiae deletion strains, strain wtn01, stronger effect = lower value 0.303 | S. cerevisiae strains, strain wild type, stronger effect = lower value 0.51
0.976 (inactive) and 0.122 (active): S. cerevisiae deletion strains, locus YGR078C, strain PAC10, stronger effect = lower value
1 (inactive) and 0.232 (active): S. cerevisiae deletion strains, locus YMR263W, strain SAP30, stronger effect = lower value
inactive: S. cerevisiae deletion strains, locus YBR229C, strain ROT2, stronger effect = lower value 1.03 | S. cerevisiae deletion strains, locus YCL061C, strain MRC1 (second series), stronger effect = lower value 0.991 | S. cerevisiae deletion strains, locus YDR363W, strain ESC2, stronger effect = lower value 0.985 | S. cerevisiae deletion strains, locus YER002W, strain NOP16, stronger effect = lower value 1.01 | S. cerevisiae deletion strains, locus YJL134W, strain LCB3, stronger effect = lower value 1.01 | S. cerevisiae deletion strains, locus YJL168C, strain set2, stronger effect = lower value 0.956 | S. cerevisiae deletion strains, locus YKL068W, stronger effect = lower value 1 | S. cerevisiae deletion strains, locus YLR039C, strain RIC1, stronger effect = lower value 1.1 | S. cerevisiae deletion strains, locus YLR262C, strain YPT6, stronger effect = lower value 1.09 | S. cerevisiae deletion strains, locus YNR052C, strain pop2, stronger effect = lower value 0.961 | S. cerevisiae deletion strains, locus YOR061W, strain CKA2, stronger effect = lower value 0.949 | S. cerevisiae deletion strains, locus YOR069W, strain VPS5, stronger effect = lower value 1 | S. cerevisiae deletion strains, locus YPR141C, strain kar3, stronger effect = lower value 1.05
0.983 (inactive) and 0.182 (active): S. cerevisiae deletion strains, locus YNL322C, strain KRE1, stronger effect = lower value
0.96 (inactive) and 0.778 (active): S. cerevisiae deletion strains, locus YPL241C, strain CIN2, stronger effect = lower value
